The panel holds about 79,000 compounds, 15% with a hit somewhere; the sample as a whole holds those more often. Activity calls are given as the source filed them. No stated cut-off is given here; in the data, active means growth inhibition above about 70%; inactive means the rest.
What was measured:
[1] = NCI Yeast Anticancer Drug Screen. Data for the rad50 strain (AID 155);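 further: 0% = growth of vehicle-only cultures of the same strain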; settings: S. cerevisiae rad50 strain growth inhibition; at 50.0 µM; hits give high values
Summary of the method: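 Cells are treated with compound, grown, and their growth is then scored against vehicle-only cultures of the same repair-deficient yeast strain.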

[2] = NCI Yeast Anticancer Drug Screen. Data for the mec2-1 strain (AID 157); settings: S. cerevisiae mec2-1 strain, at 50.0 µM, hits give high values
Summary of the method: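 Cells of the genetically defined mec2-1 yeast strain are incubated with test compound. Inhibition of growth is calculated against vehicle-treated controls.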

[3] = NCI Yeast Anticancer Drug Screen. Data for the sgs1 mgt1 strain (AID 161);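 further: 0% = growth of cultures given vehicle only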; settings: S. cerevisiae sgs1 mgt1 strain, at 50.0 µM, hits give high values
Summary of the method: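 Inhibition of yeast growth, normalised to vehicle-treated controls, is reported for a strain bearing genetic alterations in DNA damage repair.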

[4] = NCI Yeast Anticancer Drug Screen. Data for the cln2 rad14 strain (AID 165);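 further: 0% = growth equal to vehicle treated cultures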; settings: S. cerevisiae cln2 rad14 strain, at 50.0 µM, hits give high values
Summary of the method: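 The screen exposed genetically defined yeast (cln2 rad14) to test compounds and scored growth inhibition relative to vehicle-treated controls.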

[5] = NCI Yeast Anticancer Drug Screen. Data for the bub3 strain (AID 167); settings: S. cerevisiae bub3 mutant strain, at 50.0 µM, hits give high values
Summary of the method: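 Part of a panel of yeast mutants defective in DNA damage repair or cell cycle regulation. Each strain is grown with compound, and inhibition is calculated relative to solvent-treated cultures.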

[6] = NCI Yeast Anticancer Drug Screen. Data for the mlh1 rad18 strain (AID 175); settings: S. cerevisiae mlh1 rad18 strain growth inhibition; at 50.0 µM; hits give high values
Summary of the method: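 Compound-treated yeast growth, normalised to vehicle controls. Strain bears defined DNA repair mutations.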

Measured: growth inhibition

CN(C)C=Nc1cccc2c1NSN2
inactive: [1] 5.5% | [2] -6.4% | [3] -1.35% | [4] 29.1% | [5] 13.4% | [6] 33.1%

N#Cc1ccc(OCCCOc2ccccc2)cc1
inactive: [1] 4.2% | [2] 47.5% | [3] 20.8% | [4] -2.7% | [5] 37.4% | [6] 4.5%

CN(CC(C)(C)C(O)c1ccccc1)C(=O)c1ccccc1 (stereo not drawn)
inactive: [1] 0.95% | [2] -5.7% | [3] 12.7% | [4] 20.7% | [5] 8.2% | [6] 12.6%

COC(=O)C(=O)/C(=C\N1C(=O)CC(=O)NC1=S)C(=O)c1ccc([N+](=O)[O-])cc1
inactive: [1] 17.9% | [2] -0.4% | [3] 9.6% | [4] 1.5% | [5] -5.25% | [6] 6%

CCOc1ccccc1NC(=O)C1CCCCC1C(=O)O (stereo not drawn)
inactive: [1] 14.2% | [2] 16.7% | [3] 14.6% | [4] 25.6% | [5] 12.7% | [6] 7.8%

N#CC(NNC(=O)Cc1ccccc1)c1ccccc1O (stereo not drawn)
inactive: [1] 0.8% | [2] -10% | [3] -2.05% | [4] -19.4% | [5] -21.7% | [6] -12.8%

CCNC(=O)COc1ccc(Br)cc1Br
inactive: [1] -3.7% | [2] -5.2% | [3] -3.8% | [4] 11.2% | [5] 8.4% | [6] 15.2%

Nc1ccc(S(=O)(=O)n2cccc2)cc1
inactive: [1] -8.9% | [2] 1.2% | [3] -19.9% | [4] -6.4% | [5] -9.25% | [6] -10.5%

O=C(/C=C(\N=P(c1ccccc1)(c1ccccc1)c1ccccc1)C(F)(F)C(F)(F)C(F)(F)C(F)(F)C(F)(F)C(F)(F)C(F)(F)F)c1ccccc1
inactive: [1] -16.1% | [2] -13.2% | [3] -17.3% | [4] 0.65% | [5] 14.2% | [6] -3%

CC(C)(C)OC(=O)C1=C2C=C(O)C=CC2(C)N(Cc2ccccc2)C1=N (stereo not drawn)
inactive: [1] -23.9% | [2] -55.5% | [3] -36% | [4] -36.2% | [5] -24.6% | [6] -50.2%

CCCCCCCCCCCC(=O)OCC
inactive: [1] 26.8% | [2] 22.4% | [3] 8.45% | [4] 25.2% | [5] 9.15% | [6] 8.7%

Cc1c(-c2ccccc2)c2ccccc2c2ccccc12
inactive: [1] -10% | [2] -15.6% | [3] -4.25% | [4] 0.1% | [5] 2.2% | [6] -14.4%

Cc1noc(N)c1Sc1ccc(Br)cc1
active: [1] 98.7% | [2] 98.8% | [3] 99% | [4] 98.5% | [5] 98.8% | [6] 99.1%

Cn1c(NCCN2CCCCC2)c(C(=O)/C=C/c2ccccc2)c(=O)n(C)c1=O
inactive: [1] 15.3% | [2] 19.4% | [3] 8.65% | [4] 17.6% | [5] -1.5% | [6] 20.8%

CC(=O)Nc1cc2c(cc1Cl)[nH]c(=O)c1ccccc12
inactive: [1] 8.1% | [2] -10.9% | [3] -19.8% | [4] -3.25% | [5] 11.4% | [6] 7.5%

CN/C=C(/c1ccc(OC)cc1)C(O)c1ccc(OC)c(OC)c1 (stereo not drawn)
inactive: [1] -17.9% | [2] -16.2% | [3] -38% | [4] 2.75% | [5] -10.8% | [6] -20.4%

CN(C)Cc1[nH]c(=O)[nH]c(=O)c1O
inactive: [1] -9.05% | [2] -8.75% | [3] -11.9% | [4] -38.8% | [5] -21.5% | [6] -45.3%

Cc1c(C=O)cc(-c2ccccc2)n1C
inactive: [1] -16.2% | [2] -3.25% | [3] -4.85% | [4] -8.45% | [5] -7.1% | [6] -1.6%

O=N[C@@H]1CCC[C@H](Cl)C1
inactive: [1] 3.95% | [2] -6.65% | [3] -0.1% | [4] 17.2% | [5] 5.75% | [6] 15.6%

CCOC(=O)Nc1ccn(C2OC(COC(C)=O)C(OC(C)=O)C2OC(C)=O)c(=O)n1 (stereo not drawn)
inactive: [1] 19.9% | [2] -11.4% | [3] 15.1% | [4] -46.4% | [5] -1.9% | [6] 8.3%

COC(=O)CC12CCCC(C)(CC(=O)N1)C2 (stereo not drawn)
inactive: [1] 16.4% | [2] 1.25% | [3] 12.5% | [4] 15.8% | [5] -4% | [6] -0.5%

O=C1NC(CN2CCCC(O)C2)C(=O)NC1CN1CCCC(O)C1 (stereo not drawn)
inactive: [1] 2% | [2] 9.35% | [3] 13.3% | [4] -22.8% | [5] -4.45% | [6] 7.6%

O=C(O)Cc1ccccc1C(=O)O
inactive: [1] 12.9% | [2] 2.3% | [3] 7.7% | [4] 13.8% | [5] -19% | [6] -5%

Cc1ccc(NC=O)cc1NC=O
inactive: [1] 37.6% | [2] -1.4% | [3] 9.5% | [4] -27.1% | [5] 4.2% | [6] 15.9%

CCN(CC)CCCC(C)n1c(-c2ccc(OC)cc2)nc2cc(Cl)ccc21 (stereo not drawn)
inactive: [1] -0.65% | [2] 8.5% | [3] 26.9% | [4] 10.1% | [5] 6.55% | [6] 4.6%

O=c1[nH]cnc2c1cnn2-c1ccccc1
inactive: [1] 17.1% | [2] 5.3% | [3] 9.7% | [4] 3.85% | [5] -2.05% | [6] 22.4%

O=C1CN(C(=O)c2ccccc2)C(=S)N1
inactive: [1] 22.5% | [2] 6.7% | [3] 11.7% | [4] -17.9% | [5] 4.75% | [6] 4.5%

CC(C)C(=O)/C=C/c1ccc(Cl)c(Cl)c1
inactive: [1] 41.2% | [2] 28.2% | [3] 26.4% | [4] -1.85% | [5] 18.9% | [6] 26.8%

O=[n+]1c2c(n([O-])c3cc(Cl)c(Cl)cc31)CCCC2
inactive: [1] 11.8% | [2] 11.2% | [3] 17.5% | [4] -2% | [5] 25.9% | [6] 4.9%

Nc1nc(O)c(N)c(=O)[nH]1
inactive: [1] -18.2% | [2] -16.9% | [3] -15.8% | [4] -17.8% | [5] -4.05% | [6] -20.9%

Cc1noc(/N=C/c2ccccc2)c1C
inactive: [1] -6.8% | [2] -5.45% | [3] -5.3% | [4] -28.1% | [5] 4.4% | [6] -2.5%

O=S(=O)(O)c1cc(O)c(N=NC2S(=O)(=O)OCCOS2(=O)=O)c2ccccc12
inactive: [1] 7.45% | [2] 2.7% | [3] 31.2% | [4] -9.2% | [5] 16.8% | [6] -4.05%

CC(=O)OCc1ccc(C)cc1
inactive: [1] -9.05% | [2] 6.6% | [3] -12.7% | [4] -32.8% | [5] -14.9% | [6] 0.3%

CC1(n2[nH]c(=O)n(-c3ccccc3)c2=O)Cn2c(=O)n(-c3ccccc3)c(=O)n2-c2ccccc21 (stereo not drawn)
inactive: [1] -49.2% | [2] -0.3% | [3] -1% | [4] 18.7% | [5] -5.2% | [6] 9.1%

CCOC(=O)C1(C(=O)OCC)CCCCC1=O
inactive: [1] 13.2% | [2] -15.2% | [3] -22.9% | [4] 11.2% | [5] -46.6% | [6] -1.1%

O=S1(=O)CC(N2CCCCC2)C=C(c2ccccc2)O1 (stereo not drawn)
inactive: [1] 37.1% | [2] 0.25% | [3] 14.3% | [4] 15.2% | [5] 12.7% | [6] 34.2%

Cc1cc([N+](=O)[O-])ccc1NC(=O)OC(C)C
inactive: [1] -12.6% | [2] -30.2% | [3] 3.05% | [4] 8.8% | [5] 1.35% | [6] -9.35%

C1=Cc2ccccc2/C1=C\C=C\c1ccccc1
inactive: [1] 19.1% | [2] 8.75% | [3] -2.35% | [4] -11.4% | [5] 2.8% | [6] 18.1%
